Source: PubChem BioAssay (National Center for Advancing Translational Sciences (NCATS))
DRD3 agonist – qHTS of D3 Dopamine Receptor Agonist: qHTS; AID 652048, 2013; D3R DiscoveRx beta-arrestin cells, luminescence, 90 min; 0.58% of 410,000 active; max activation, %; in the data active = max activation above about 30%; also: 0% is about no effect
Target sequence (P35462 whole entry, looked up): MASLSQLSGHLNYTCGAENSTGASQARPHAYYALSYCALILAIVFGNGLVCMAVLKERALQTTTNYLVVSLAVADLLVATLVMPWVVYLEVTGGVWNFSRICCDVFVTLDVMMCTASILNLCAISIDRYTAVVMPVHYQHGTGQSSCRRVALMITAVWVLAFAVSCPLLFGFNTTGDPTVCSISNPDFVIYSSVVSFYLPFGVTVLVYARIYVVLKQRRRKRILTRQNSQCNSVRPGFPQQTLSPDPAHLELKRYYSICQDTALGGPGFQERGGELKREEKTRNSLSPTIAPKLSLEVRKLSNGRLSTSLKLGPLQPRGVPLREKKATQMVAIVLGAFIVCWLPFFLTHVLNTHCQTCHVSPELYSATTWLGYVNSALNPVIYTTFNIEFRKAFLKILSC
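Cells at 1500/well, incubated overnight, then treated with pinned compounds (dopamine as control) for 90 min at 37 degrees C. DiscoveRx reagent added for 30 - 60 minutes at room temperature; luminescence read.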
ATXN2 expr inh – Primary qHTS for Inhibitors of ATXN expression. Potency, µM (titrated, usually from 57 µM), inactives show at the highest dose activity change, negative = inhibition, most hits filed as inhibitors. 0.72% of 360,000 active. HEK-293 ATXN2-luciferase reporter, luminescence, 24 h; also: potency is read from the fitted curve at half-maximal effect; % is scaled to controls: 0 for no effect and ±100 for the full control effect; nearly all actives have a fitted effect of over 55% in size
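ATXN2-luciferase reporter cells (luciferase flanked by upstream and downstream ATXN2 gene portions) were treated 24 h at 37 °C with compounds at up to 57 uM. SteadyGlo luminescence gave expression; GF-AFC fluorescence gave viability.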
TGFb inhibitor – qHTS for Inhibitors of TGF-b; HepG2 CAGA-GFP TGF-b/SMAD3 reporter, GFP fluorescence, 18 h; TGF-beta stimulated, 500 pg/mL final; Potency, µM (highest dose often 46.1 µM), for inactives: top-dose activity, negative = inhibition, most hits filed as inhibitors; 1.2% of 410,000 active; AID 588855, 2011; also: potency is read from the fitted curve at half-maximal effect; % is scaled to controls: 0 for no effect and ±100 for the full control effect; nearly all actives have a fitted effect of over 65% in size
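HEPG2 CAGA-GFP, 1000 cells/well; 2 h settle, 37 C; cpd via pin tool; TGF-b 500 pg/mL final; 18 h, 37 C; GFP imaging ex488/em500-530; %Activity normalised to -TGF-b and +DMSO controls; CRC fit, curve class.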
HepG2 tox – qHTS for Inhibitors of TGF-b: Cytotox Counterscreen | HepG2 CAGA-GFP viability, ATP luminescence, 18 h | Potency, µM (series often up to 46.1 µM), inactives show top-dose activity change, negative = cytotoxicity, most hits filed as cytotoxic | 0.76% of 410,000 active | AID 588856, 2011; also: potency is read from the fitted curve at half-maximal effect
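HepG2 CAGA-GFP cells (1000/well, DMEM with 1% FBS) received compound, then TGF-beta at 500 pg/mL final, and were incubated 18 hours at 37 degrees C. Viability was read by CellTiter-Glo luminescence. Media-only wells were set as complete cell-killing and DMSO as no toxicity.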
D3 antag – qHTS of D3 Dopamine Receptor Antagonist: qHTS; D(3) dopamine receptor (Homo sapiens), P35462; D3R cells, DiscoveRx beta-arrestin luminescence, antagonist mode; stronger effect = lower value; max response, negative = inhibition, %; 2.5% of 360,000 active; AID 652054, 2013; in the data active = max response below about -50%; inconclusive = no clear call, values can overlap the other calls; also: % is scaled to controls: 0 for no effect and ±100 for the full control effect
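Cells expressing the human receptor were seeded at 1500 cells/well, incubated overnight at 37 degrees C in 5% CO2, then exposed to library compounds with dopamine controls for 90 minutes at 37 degrees C before luminescent detection.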
S2 tox – Viability Counterscreen for Primary qHTS for Inhibitors of ATXN expression | S2 cells (HEK-293 line with an ATXN2-luciferase reporter) viability, CellTiter-Fluor protease fluorescence, 24 h | Potency, µM (doses to about 56.7 µM), actives largely listed as cytotoxic | 0.49% of 400,000 active; also: potency is read from the fitted curve at half-maximal effect; nearly all actives have a fitted effect of over 40% in size
Numbers without * were called inactive; i = inactive; ? = inconclusive; nt = no result given. Shown are actives, neighbours in structure and some others; about 4.7% of the full set was active somewhere. Unless noted, calls follow the shape of the dose curve; as a rule, active = well fitted curve in the direction sought with a large enough effect; inconclusive = small, poorly fitted or top-dose-only effect, or another doubt; inactive = no such curve, though single readings can be large; an effect the other way counts as inactive or inconclusive.

SMILES | DRD3 agonist | ATXN2 expr inh | TGFb inhibitor | HepG2 tox | D3 antag | S2 tox
CCCN(CCC)c1ccc(/C=C/c2ccnc3ccccc23)cc1 | nt | nt | 217% | 10µM* | nt | nt
O=C(Nc1nc2c(F)cc(F)cc2s1)c1ccc2c(c1)OCCO2 | 11 | nt | nt | 4% | nt | nt
O=C(CCC(=O)N1CCOc2ccc(Cl)cc21)NCCCN1CCN(Cc2ccccc2)CC1 | -13 | -19% | -12% | -29% | -60* | ?
O=C(c1n[nH]c2c1CCCC2)N1CCC(n2c(C3CCCO3)nc3ccccc32)CC1 (stereo unspecified) | nt | nt | nt | nt | nt | i
CCOC(=O)/C=C/C(=O)Nc1ccccc1-c1ccccc1NC(=O)/C=C/C(=O)OCC | -5 | ? | 0% | 8% | -62* | ?
COc1ccc(CCC(C)NCc2cc(OC)cc(OC)c2)cc1 (stereo unspecified) | -6 | -19% | -9% | -35% | 13 | i
Cc1cc(NS(=O)(=O)c2ccc(NC(=O)C(CC(C)C)N3C(=O)c4ccccc4C3=O)cc2)nc(C)n1 (stereo unspecified) | -7 | -5% | 1% | -3% | -9 | i
Cc1c(/C=N/NC(=O)c2ccccc2O)c2ccccn2c1C(=O)c1ccc(F)cc1 | 31* | ? | ? | -35% | 13 | i
CN(C)c1ccc(/C=C/c2ccnc3ccc([N+](=O)[O-])cc23)cc1 | nt | nt | -3% | -1% | nt | nt
CN(C)CCCn1c(N)c(C#N)c2nc3ccccc3nc21 | 6 | -31% | 5% | 16% | 7 | nt
COC(=O)c1cc(OC)c(OC)c(OC)c1NC(=O)c1ccc(S(=O)(=O)N(C)C)cc1 | -2 | 6% | -3% | 0% | -88* | i
C#C[C@]1(OC(C)=O)CC[C@H]2[C@@H]3CCC4=C/C(=N/O)CC[C@@H]4[C@H]3CC[C@@]21CC | 37* | ? | nt | nt | nt | ?
Cn1nc(-c2ccccc2F)c2cc(C(=O)NCCc3ccc(Cl)cc3)sc21 | 17 | ? | -27% | -27% | nt | ?
Cc1cccc(NC(=S)NNC(=O)c2csc3c2CCC(C)C3)c1 (stereo unspecified) | -11 | 24% | 16% | -27% | -14 | i
CCCC(=O)Nc1ccc(S(=O)(=O)Nc2cc(C)nc(C)n2)cc1 | 1 | 7% | -8% | 9% | -11 | i
CC(=O)Nc1ccc(NC(=O)C(NC(=O)c2ccc(Cl)cc2)C(C)C)cc1 (stereo unspecified) | 2 | nt | 4% | 5% | -15 | i
COc1ccc(-n2nnnc2C(c2ccccc2OC(F)(F)F)N2CCN(C/C=C/c3ccccc3)CC2)cc1 (stereo unspecified) | -21 | 7% | ? | -1% | -96* | ?
CCOc1ccc(/C=C/c2[nH]c(=O)[nH]c(=O)c2[N+](=O)[O-])cc1 | -2 | 12% | -7% | 6% | -18 | i
COC(=O)c1ccc(/C=C2/SC(=S)N(CCCC(=O)Nc3ccccn3)C2=O)cc1 | 0 | ? | -16% | 6% | -24 | i
COc1cccc(CNCCc2c[nH]c3ccccc23)c1OCc1ccccc1 | -12 | ? | ? | 11µM* | 3 | i
Fc1ccc(C2=NC(c3cccc(C(F)(F)F)c3)=Nc3ccccc3N2)cc1 | 25 | -34% | -8% | -24% | nt | ?
COc1cc2c(cc1NC(=O)CN(C)Cc1ccc(OC)c(OC)c1)oc1ccccc12 | 38* | -37% | -8% | -10% | 43 | i
O=S(=O)(c1ccc2c(c1)OCCO2)N1CCN(Cc2ccc3c(c2)OCO3)CC1 | 2 | -2% | -19% | -8% | -50* | i
O=C(O)c1cc(N=Nc2c(O)ccc3ccccc23)cc(C(=O)O)c1 | 0 | -1% | -3% | 14% | -5 | ?
COc1ccccc1NC(=O)c1c(C)cc(C)nc1SCC(=O)Nc1cccc(C)c1 | 3 | -19% | 10µM* | -21% | nt | ?
SMILES | DRD3 agonist | ATXN2 expr inh | TGFb inhibitor | HepG2 tox | D3 antag | S2 tox
Cn1c(=O)[nH]c(=O)c2c1nc(N1CCNCC1)n2Cc1cccc2ccccc12 | -6 | 1% | -28% | -2% | -80* | ?
CCC(C)[C@@H](NC(=O)OC(C)(C)C)c1nnc(S(=O)(=O)Cc2cccc(C)c2)o1 (stereo partly specified) | -26 | ? | 8.9µM* | -101% | -54* | nt
CCOc1ccc(C(C)C)cc1S(=O)(=O)Nc1cccc(-c2ccc(N3CCOCC3)nn2)c1 | -10 | 8% | -5% | -14% | nt | i
COc1ccc(-c2c(C)nn3c(N4CCN(c5cc(Cl)ccc5C)CC4)cc(C)nc23)cc1OC | -3 | -23% | ? | 1% | nt | ?
CCc1ccc(-c2cc(C(F)(F)F)n3nc(C(=O)Nc4cnn(Cc5ccc(C)cc5)c4)cc3n2)s1 | 12 | 11µM* | 2% | -22% | 12 | ?
Cc1csc2nc(CCNS(=O)(=O)c3ccccc3)cn12 | 0 | nt | -5% | 2% | nt | nt
C[C@H](NCCc1ccc(O)cc1)[C@H](O)c1ccc(O)cc1 | -30 | 6% | 4% | 11% | 2 | i
CC(=O)CCc1ccc(OCC(O)CNCCOc2ccc(C)cc2)cc1 (stereo unspecified) | 51* | -22% | 21% | -1% | -25 | i
O=C(CSc1nc(-c2cccs2)cc(C(F)(F)F)n1)Nc1ccccc1Cl | -8 | -5% | -16% | 8% | nt | i
COc1ccc(-c2nc3c4ccccc4ccn3c2CN2CCCCC2)cc1OC | -11 | nt | ? | -25% | -3 | 32µM*
COc1ccc(-c2cc(=O)c3c(O)cc(O[C@@H]4O[C@H](CO[C@@H]5O[C@@H](C)[C@H](O)[C@@H](O)[C@@H]5O)[C@@H](O)[C@H](O)[C@@H]4O)cc3o2)cc1O | nt | 5% | nt | nt | nt | nt
Cn1nnnc1Sc1ncnc2scc(-c3ccc(C(F)(F)F)cc3)c12 | nt | 4µM* | ? | -112% | nt | 11µM*
O=C(COc1ccc2c3c(c(=O)oc2c1)CCC3)N[C@@H](CSCc1ccccc1)C(=O)O | 2 | 0% | 6% | -3% | 1 | i
O=C(NC(c1ccccc1)c1ccsc1)C1CCN(Cc2ccc(Cl)c(Cl)c2)CC1 (stereo unspecified) | -18 | 7% | -17% | -18% | -61* | i
COc1ccc(-c2cc(-c3nnc(COC(=O)C4CC4)o3)c3ccccc3n2)cc1OC | 3 | -4% | ? | -30% | -3 | i
Cc1csc(C(C)N(C)C(=O)c2cc(NC(=O)C3CCC3)c3c(c2)nc(-c2ccncc2)n3C)n1 (stereo unspecified) | nt | nt | nt | nt | nt | i
O=C(NCCCN1CCN(c2ccc(F)cc2)CC1)c1sc2ncccc2c1-n1cccc1 | -15 | ? | ? | -27% | nt | ?
CC(=O)N1CCC[C@H]1C(=O)NCC1Cc2cc(-c3cccc(OC(F)(F)F)c3)ccc2O1 (stereo partly specified) | nt | nt | nt | nt | nt | i
c1ccc(Cn2ccnc2SCc2nnc(-c3ccccc3)o2)cc1 | 32* | 13% | -12% | -20% | 16 | i
CCN(CC)CCn1c(NCc2nc3ccccc3n2Cc2ccccc2)nc2ccccc21 | -34 | ? | ? | -52% | -55* | ?
